Reference: PubChem BioAssay AID1210 (NMMLSC, 2008)
Unmarked numbers belong to inactive results. Active and inactive are the calls of the source.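 How the source made its calls: active means blocks over 70% of labeled estradiol binding at 10 µM, or over a set limit at 100 nM; inactive means the rest.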

Each molecule was assayed against Estrogen receptor beta (Homo sapiens) (UniProt Q92731) (assay: displacement of fluorescent estrogen from ERbeta – cell-based, Cos7 ERbeta-GFP, flow cytometry, primary screen (AID 1210;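 further: 0% = DMSO vehicle wells and 100% = complete loss of labeled estradiol signal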)). Conditions: fluorescent estrogen binding, at 10 µM, hits give high values.
Estrogen receptor beta (Homo sapiens), sequence (Q92731 whole entry, looked up): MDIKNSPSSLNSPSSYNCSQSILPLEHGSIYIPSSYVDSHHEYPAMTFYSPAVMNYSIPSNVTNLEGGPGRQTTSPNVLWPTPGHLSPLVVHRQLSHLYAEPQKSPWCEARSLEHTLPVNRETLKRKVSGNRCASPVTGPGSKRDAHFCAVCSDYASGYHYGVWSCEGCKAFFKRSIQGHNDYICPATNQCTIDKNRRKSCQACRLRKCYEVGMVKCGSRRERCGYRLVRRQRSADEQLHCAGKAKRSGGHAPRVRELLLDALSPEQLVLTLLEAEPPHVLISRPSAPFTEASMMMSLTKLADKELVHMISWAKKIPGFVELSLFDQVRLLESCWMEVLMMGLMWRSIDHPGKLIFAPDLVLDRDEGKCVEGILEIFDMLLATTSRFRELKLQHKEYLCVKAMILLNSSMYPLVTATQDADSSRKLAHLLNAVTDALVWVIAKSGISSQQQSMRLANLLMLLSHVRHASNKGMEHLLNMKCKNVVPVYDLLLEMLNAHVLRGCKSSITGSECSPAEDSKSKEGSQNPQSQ
`Nc1nc(-c2ccc3c(c2)NC(=O)CO3)cs1` was tested, and the inhibition was 70%. Molecule `O=C(NCc1ccco1)c1cc2cc3ccc(Cl)cc3nc2o1` has an inhibition of 14%. Molecule `CCOc1ccccc1-n1nnnc1SCC(=O)NC(=O)NCc1ccco1` has an inhibition of 32%. Work on `CCOc1cc2c(c([N+](=O)[O-])c1)NC(c1ccc(Cl)cc1)C1CC=CC21` (stereo not drawn) yielded an inhibition of 16%. `CC1CCN(Cc2c(O)ccc3c4c(c(=O)oc23)CCC4)CC1` was tested, and the inhibition was 21%. `Cc1cc([N+](=O)[O-])c2c(c1C)C1C=CCC1C(c1ccccn1)N2` (stereo not drawn) gave an inhibition of 0%. In the case of `COC(=O)c1ccc(OCc2c(C)noc2C)cc1`, the inhibition is reported as 0%. In the case of `O=C(O)c1ccc([N+](=O)[O-])c2c1NC(c1ccccc1)C1CC=CC21` (stereo not drawn), the inhibition is reported as 62%. Molecule `CCOc1ccc(NS(=O)(=O)c2ccc3c(c2)[C@H]2C=CC[C@H]2[C@@H](c2ccc(C(=O)O)cc2)N3)cc1` has an inhibition of 52%. With `O=C1CC(c2ccncc2)c2cc3c(cc2N1)OCCO3` (stereo not drawn) the inhibition was 14%. Work on `Nc1c(Cl)cc(Cl)cc1C(=O)OCC(=O)NC1CC1` yielded an inhibition of 42%. Work on `CCOc1ccc(NS(=O)(=O)c2ccc3c(c2)[C@H]2C=CC[C@H]2[C@@H](c2cccc([N+](=O)[O-])c2)N3)cc1` yielded an inhibition of 0%. With `COc1ccc(C(N)CCc2ccc(C)o2)cc1` (stereo not drawn) the inhibition was 38%. `Cc1nc2ccccc2n1-c1cc(C(C)(C)C)c(O)c(C(C)(C)C)c1` was tested, and the inhibition was 16%. Molecule `O=C(O)c1ccc(Cl)c2c1C1C=CCC1C(c1ccccn1)N2` (stereo not drawn) has an inhibition of 28%. `Cc1ccc(-c2nn3c(C)nnc3s2)cc1NC(=O)COc1ccc(Cl)cc1` gave an inhibition of 24%. Molecule `COc1cc(/C=N/N2CCN(C3c4ccccc4-c4ccccc43)CC2)cc(OC)c1O` has an inhibition of 12%. `O=C1CC(c2ccc3c(c2)OCO3)c2ccc3ccccc3c2N1` (stereo not drawn) showed an inhibition of 19%. `O=C(O)c1cc(-c2ccco2)nc2ccccc12` was tested, and the inhibition was 14%. In the case of `CC(=O)Oc1ccc2c(c1)CCC1C2C(O)CC2(C)C(=O)CCC12` (stereo not drawn), the inhibition is reported as 77% (active). For `CC(=O)Nc1ccc2[nH]c(C)cc(=O)c2c1`, the inhibition was 64%. `COc1ccc(C2Nc3ccccc3C(=O)N2c2ccccc2)cc1CSc1ccccn1` (stereo not drawn) was tested, and the inhibition was 60%. `CCCC1Nc2ccc(C(=O)O)cc2C2C=CCC12` (stereo not drawn) showed an inhibition of 44%. `CCc1cc2c3c(c(=O)oc2cc1OCC(=O)OC)CCCC3` gave an inhibition of 15%. In the case of `CC1(C)CC(=O)C=C(NC2CC(C)(C)NC(C)(C)C2)C1`, the inhibition is reported as 2%. With `CC(C)C1CC(CCNCc2ccc3c(c2)OCO3)(c2ccccc2)CCO1` (stereo not drawn) the inhibition was 45%. With `CSC(=O)CNC1(Cc2ccc(O)cc2)CCCCC1` the inhibition was 87% (active). `Cc1c(Cc2ccccc2)c(=O)n2c([nH]c3ccccc32)c1C#N` showed an inhibition of 9%. `CC(=O)OC1CC(C)(C)N(OC(=O)c2ccc(N)cc2)C(C)(C)C1` was tested, and the inhibition was 30%. Work on `O=c1oc2cc(O)ccc2c2c1CCCC2` yielded an inhibition of 12%. Work on `O=C(Cc1ccc(S(=O)(=O)N2CCOCC2)s1)Nc1nc2c(s1)CCCC2` yielded an inhibition of 18%. `COc1cc(-c2nc3ccc4ccccc4c3c3c2CCC3)cc(OC)c1O` was tested, and the inhibition was 64%. Work on `CCOc1ccccc1-c1nc(-c2ccc(NC(=O)c3ccc(Br)o3)cc2)no1` yielded an inhibition of 37%. For `CCCc1cc(=O)oc2c(C)c(OC3CCCCC3=O)ccc12` (stereo not drawn), the inhibition was 19%. With `COc1cc([N+](=O)[O-])cc2c1NC(c1ccc(Br)cc1)C1CC=CC21` (stereo not drawn) the inhibition was 17%. `O=C(NC1CC1)c1ccc2c(c1)C1C3CCC(C3)C1C(c1ccccc1)N2` (stereo not drawn) gave an inhibition of 0%. For `CC1(C)Cc2[nH]c(=O)c(C(=O)O)cc2CO1`, the inhibition was 43%. `NC(=O)c1ccsc1NC(=O)COC(=O)Cc1ccsc1` showed an inhibition of 44%.
